Assay in all cases: NCI-60 one-dose screen, 48 h (100 = growth as untreated, 0 = no growth, -100 = all killed)
The subject of one test is SK-MEL-2 melanoma. The following applies: 10 µM unless noted.
The next test has as its system EKVX NSCLC. The following applies: 10 µM unless noted.
The next test has as its system SN12C renal. The conditions noted are these: 10 µM unless noted.
The next test relates to UO-31 renal. The conditions noted are these: 10 µM unless noted.
The subject of a further test is ACHN renal. The conditions noted are these: 10 µM unless noted.
A further test has as its system CAKI-1 renal. The conditions noted are these: 10 µM.
The test system of another test is A498 renal. The following applies: 10 µM unless noted.
A further test has as its system CCRF-CEM leukemia. The following applies: 10 µM unless noted.
Another test relates to MOLT-4 leukemia. The conditions noted are these: 10 µM unless noted.
In another test the test system is SR leukemia. The conditions noted are these: 10 µM unless noted.
The next test relates to RPMI-8226 leukemia. The conditions noted are these: 10 µM unless noted.
Another test has as its system OVCAR-8 ovarian. The following applies: 10 µM unless noted.
The next test relates to OVCAR-5 ovarian. The conditions noted are these: 10 µM unless noted.
A further test has as its system OVCAR-4 ovarian. The conditions noted are these: 10 µM unless noted.
The next test deals with SK-OV-3 ovarian. The following applies: 10 µM unless noted.
For another test, the system named is OVCAR-3 ovarian. The conditions noted are these: 10 µM unless noted.
In a further test the test system is NCI/ADR-RES ovarian. The conditions noted are these: 10 µM unless noted.
A further test deals with IGROV1 ovarian. The conditions noted are these: 10 µM unless noted.
Another test deals with HS 578T breast. The following applies: 10 µM unless noted.

The panel holds about 83,000 compounds, 20% with a hit somewhere; the sample as a whole holds those more often.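 48-hour exposure, single concentration, 96-well plates; percent growth endpoint where 0 means no net growth. Active: below 10.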 Unmarked numbers belong to inactive results. Activity calls are given as the source filed them.

Take `O=[N+]([O-])c1cccc(C2c3ccccc3Oc3ccccc32)c1`: the growth is 107% in the test on SK-MEL-2 melanoma; 93.9% with EKVX NSCLC; 99.9% in the test on SN12C renal; 70.7% in the test on UO-31 renal; 89.1% with ACHN renal; 72.4% with CAKI-1 renal. The growth in the test on A498 renal is 94.1%; in the test with CCRF-CEM leukemia, 88.6%; in the test on MOLT-4 leukemia it was 79.6%; in the test with SR leukemia, 77.4%; with RPMI-8226 leukemia, 82.2%; in the test on OVCAR-8 ovarian it was 89.4%. Moreover, the growth with OVCAR-5 ovarian is 90.8%; with OVCAR-4 ovarian, 91%; in the test with SK-OV-3 ovarian, 84.1%; in the test with OVCAR-3 ovarian it was 91.7%; with NCI/ADR-RES ovarian, 93.7%.

As for `C=CCn1c(SCC(=O)Nc2ccc(C(=O)/C=C/c3cc(OC)c(OC)c(OC)c3)cc2)nnc1-c1ccc(OC)cc1`, the growth with SK-MEL-2 melanoma is 15.1%; in the test on EKVX NSCLC, 14.1%; in the test with SN12C renal, 13.8%; in the test with UO-31 renal, -79.6% (active); in the test on ACHN renal, -56.1% (active); in the test on CAKI-1 renal, 16.5%. The growth in the test with A498 renal was -3.03% (active); in the test on CCRF-CEM leukemia it was 6.53% (active); in the test with RPMI-8226 leukemia it was -33.1% (active); with OVCAR-8 ovarian, 7.47% (active); with OVCAR-5 ovarian, 9.19% (active); with OVCAR-4 ovarian, 19.3%. Also, the growth in the test on SK-OV-3 ovarian was 16.6%; in the test on IGROV1 ovarian it was -3.21% (active); with OVCAR-3 ovarian, -45.9% (active); with HS 578T breast, 32.5%; with NCI/ADR-RES ovarian, 20.1%.

For the molecule `O=C(Nc1ccc(-n2ccc3c(NC(=O)c4ccccc4)ncnc32)cc1)Nc1ccc(Cl)c(Cl)c1`, the growth is 11.7% with SK-MEL-2 melanoma; 27.3% with EKVX NSCLC; 15.8% with SN12C renal; 9.15% (active) in the test with UO-31 renal; 27.8% with ACHN renal; 30.8% in the test on CAKI-1 renal. Moreover, the growth is 90.5% with A498 renal; -10.2% (active) with CCRF-CEM leukemia; 28.7% in the test on MOLT-4 leukemia; -6.07% (active) in the test with SR leukemia; -1.3% (active) with RPMI-8226 leukemia; 0.377% (active) in the test with OVCAR-8 ovarian. The growth was 39.6% in the test on OVCAR-5 ovarian; -74.1% (active) in the test on OVCAR-4 ovarian; -2.23% (active) with IGROV1 ovarian; -67.1% (active) with OVCAR-3 ovarian; 53.2% in the test on NCI/ADR-RES ovarian.

Turning to `O=c1c2ccccc2sc2c(NCCN3CCOCC3)nc3ccccc3c12`, the growth in the test on SK-MEL-2 melanoma is 102%; in the test with EKVX NSCLC, 70.9%; in the test with SN12C renal it was 59.4%; with UO-31 renal, 47.6%; in the test on ACHN renal, 43.5%; in the test with A498 renal, 43.7%. Further, the growth with CCRF-CEM leukemia is 36.3%; with MOLT-4 leukemia it was 37%; in the test with SR leukemia, 3.91% (active); in the test on RPMI-8226 leukemia it was 40.3%; with OVCAR-8 ovarian, 58.8%; in the test on OVCAR-5 ovarian, 84.9%. The growth with OVCAR-4 ovarian is 65.6%; with SK-OV-3 ovarian, 50.8%; in the test on IGROV1 ovarian it was 66.2%; in the test with OVCAR-3 ovarian it was 79.2%; with HS 578T breast it was 52.7%; with NCI/ADR-RES ovarian it was 63.5%.

For the molecule `CC(=O)c1cc2c(c(O)c1C)C(=O)C(=O)c1c(O)cccc1-2`, the growth with SK-MEL-2 melanoma is -72.7% (active); in the test with EKVX NSCLC, -42.3% (active); in the test with SN12C renal it was -41.4% (active); in the test on UO-31 renal, -97.3% (active); in the test on ACHN renal, -90.3% (active); with CAKI-1 renal, -79.6% (active). In addition, the growth is -80.6% (active) in the test on A498 renal; 0.77% (active) in the test with CCRF-CEM leukemia; -32.4% (active) in the test with RPMI-8226 leukemia; -60.6% (active) with OVCAR-8 ovarian; -80.6% (active) in the test with OVCAR-5 ovarian; -97.6% (active) in the test with OVCAR-4 ovarian. The growth in the test on SK-OV-3 ovarian is -94.3% (active); with OVCAR-3 ovarian it was -45.6% (active); in the test with HS 578T breast, -12.3% (active); in the test with NCI/ADR-RES ovarian it was -8.15% (active).

With `CC(C)(C)C(=O)/C=c1/[nH]c(=O)/c(=C/c2ccccc2O)s1`, the growth in the test on SK-MEL-2 melanoma is 67.6%; in the test with EKVX NSCLC, 61.1%; with SN12C renal, 58.2%; in the test with UO-31 renal, 67.4%; in the test with ACHN renal, 74.5%; with CAKI-1 renal, 81.1%. Moreover, the growth with A498 renal was 55.6%; in the test on CCRF-CEM leukemia, 57.8%; with RPMI-8226 leukemia it was 60%; in the test on OVCAR-8 ovarian it was 66.9%; in the test on OVCAR-5 ovarian, 86.9%; in the test on OVCAR-4 ovarian it was 67.3%. Moreover, the growth with SK-OV-3 ovarian was 81.4%; in the test with IGROV1 ovarian, 50.1%; in the test with OVCAR-3 ovarian, 20.2%; in the test with HS 578T breast it was 71.7%; in the test on NCI/ADR-RES ovarian it was 47.1%.

In the case of `O=C(Nc1ccc(-n2cc(-c3ccncc3)c(-c3ccc(O)c(Cl)c3)n2)cc1)c1cc(C(F)(F)F)cc(C(F)(F)F)c1`, the growth with SK-MEL-2 melanoma was 68.8%; in the test with EKVX NSCLC it was 66.3%; in the test on SN12C renal, 64.4%; with UO-31 renal, 50.8%; in the test on ACHN renal, 54.2%; with CAKI-1 renal, 54.4%. In addition, the growth was 76.7% in the test on A498 renal; 28.3% in the test with MOLT-4 leukemia; 58.8% with SR leukemia; 27.9% in the test with RPMI-8226 leukemia; 69.5% with OVCAR-8 ovarian; 70.9% in the test with OVCAR-5 ovarian. Besides, the growth with OVCAR-4 ovarian was 85.9%; with SK-OV-3 ovarian, 84%; in the test with IGROV1 ovarian it was 61.4%; in the test on OVCAR-3 ovarian, 49.8%; with NCI/ADR-RES ovarian it was 67.2%.

Take `CS(=O)(=O)Nc1cccc(-c2ccc3ncnc(Nc4cncc(Cl)c4)c3c2)c1`: the growth in the test with SK-MEL-2 melanoma was 2.44% (active); in the test with EKVX NSCLC, 10.8%; in the test with SN12C renal it was 52.5%; in the test with UO-31 renal, 30.3%; with ACHN renal, 25.6%; in the test on A498 renal it was -34.1% (active). Besides, the growth in the test on CCRF-CEM leukemia was 17.1%; with MOLT-4 leukemia it was 0.601% (active); with SR leukemia, -10.5% (active); with RPMI-8226 leukemia, -8.07% (active); in the test with OVCAR-8 ovarian, 38.7%; in the test with OVCAR-5 ovarian, 56.7%. The growth is 50.9% in the test on OVCAR-4 ovarian; -7.86% (active) in the test on SK-OV-3 ovarian; -13.8% (active) in the test on IGROV1 ovarian; 31.9% in the test with OVCAR-3 ovarian; -2.64% (active) in the test on HS 578T breast.

`COc1ccc(C(=O)NC(=O)Nc2ccc3c(c2)NC(=O)/C3=C\c2[nH]c(C)c(C(=O)O)c2C)cc1`: the growth in the test with SK-MEL-2 melanoma is 93.8%; with EKVX NSCLC, 81.7%; with SN12C renal, 73%; with UO-31 renal it was 80.4%; in the test on ACHN renal it was 52.6%; with A498 renal it was 95.9%. The growth in the test with CCRF-CEM leukemia was 64%; with MOLT-4 leukemia it was 25.2%; in the test on SR leukemia it was 34.3%; with RPMI-8226 leukemia, 83.2%; with OVCAR-8 ovarian it was 39.9%; with OVCAR-5 ovarian, 121%. Also, the growth in the test on OVCAR-4 ovarian is 93%; with SK-OV-3 ovarian it was 118%; with IGROV1 ovarian it was 75.4%; in the test on OVCAR-3 ovarian it was 52.7%; with HS 578T breast, 46.8%; in the test with NCI/ADR-RES ovarian, 99.1%.
